For assay [1], the target named is Retinoic acid receptor RXR-alpha (Homo sapiens) (UniProt P19793). Kind of assay: qHTS assay to identify small molecule agonists of the RXR signaling pathway (AID 1159527; calls by dose curve; further: nearly all actives have a fitted effect of over 35% in size; further: potency means the concentration at half of the fitted maximal effect). Summed up:
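16 hr incubation of compound-treated RXR-alpha-UAS-bla HEK 293T cells (2% charcoal-stripped FBS, 37 C) preceded a 2 hr room-temperature LiveBLAzer FRET substrate step and blue/green fluorescence measurement.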
Background: Quantitative high-throughput screening tests each substance at several concentrations.

Assay [2] can be described thus: qHTS assay to identify small molecule agonists of the RXR signaling pathway - cell viability counter screen (AID 1159529).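 Further: HEK 293T cells carrying an RXR-alpha UAS beta-lactamase reporter; series mostly up to about 77 µM; nearly all actives have a fitted effect of over 50% in size.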 In short, it runs like this: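 In this parallel viability measure, GeneBLAzer RXR-alpha HEK 293T cells (2% charcoal-stripped FBS) were given a 5 hr preincubation, treated with compounds 16 hr at 37 C, and read by CellTiter-Glo luminescence.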

Assay [3] can be described thus: qHTS assay to identify small molecule antagonists of the retinoid acid receptor (RAR) signaling pathway - cell viability counter screen (AID 1159551). Further: nearly all actives have a fitted effect of over 35% in size. Summed up:
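Cytotoxicity counter screen: ATP content quantified by CellTiter-Glo luminescence in C3RL4 cells treated 6 hr at 37 C with compound and retinol (1 uM final). Cells plated at 1,000/well and cultured overnight before dosing.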

Assay [4] in a line: qHTS assay to identify small molecule antagonists of the estrogen related receptor (ERR) signaling pathway from Tox21 library - cell viability counter screen (AID 1224834). Further: nearly all actives have a fitted effect of over 30% in size. Summed up: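 CellTiter-Fluor fluorescence, read after 30 min at 37 C, measures viability of ERR cells. Cells plated at 2,000/well and incubated 6 h before pin-tool compound addition, then exposed 17.5 hours at 37 C.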

Assay [5] addresses Luciferin 4-monooxygenase (Photinus pyralis) (UniProt P08659). Put plainly: qHTS assay to identify small molecule inhibitors of firefly luciferase (AID 1224835). Further: series mostly up to about 120 µM; nearly all actives have a fitted effect of over 25% in size. In short, it runs like this:
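Quantitative HTS format; KM concentrations of both substrates. Purified P. pyralis FLuc activity quantified from luminescence images.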

Assay [6] in a line: qHTS assay to identify small molecule agonists of the constitutive androstane receptor (CAR) signaling pathway - cell viability counter screen (AID 1224836). Further: series mostly up to about 92 µM; nearly all actives have a fitted effect of over 45% in size. In short, it runs like this:
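Using CellTiter-Fluor, viability of HepG2 cells harbouring hCAR and CYP2B6-2.2kb was measured following 23 h incubation with a 15-concentration compound series plus PK11195 (0.75 uM final).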

The target in assay [7] is Nuclear receptor subfamily 1 group I member 3 (Homo sapiens) (UniProt Q14994). Put plainly: qHTS assay to identify small molecule agonists of the constitutive androstane receptor (CAR) signaling pathway (AID 1224839).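 Further: HepG2 cells stably carrying human CAR and a CYP2B6 luciferase reporter; series mostly up to about 92 µM; nearly all actives have a fitted effect of over 15% in size.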 Summed up: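 Double-stable HepG2 cells (hCAR, CYP2B6-2.2kb) seeded 4 h before compound addition. Exposure 24 h with 0.75 uM PK11195 final. Luciferase detected by ONE-Glo.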

Assay [8] can be described thus: qHTS assay to identify small molecule antagonists of the estrogen related receptor signaling pathway with the pleiotropic PPARgamma coactivator (PGC) from Tox21 10K library - cell viability counter screen (AID 1224840; active means well fitted cell-killing curve with a large enough effect in the repeat runs, not every such curve was filed as active; further: nearly all actives have a fitted effect of over 40% in size). In short, it runs like this:
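Counter-screen for cytotoxicity: after 17.5 h compound exposure at 37 C, CellTiter-Fluor reagent added to PGC/ERR cells for 30 min and fluorescence read. Cells were seeded at 2,000 per well 6 h before dosing.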

Assay [9] is described as follows: qHTS assay to identify small molecule antagonists of the constitutive androstane receptor (CAR) signaling pathway - cell viability counter screen (AID 1224837). Further: series mostly up to about 92 µM; nearly all actives have a fitted effect of over 45% in size. In short, it runs like this: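 Cytotoxicity counter-screen: CellTiter-Fluor fluorescence after 23 h compound exposure (15-point qHTS) in double-stable HepG2-CYP2B6-hCAR cells, with 50 nM CITCO added.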
Assay [10] deals with Nuclear receptor subfamily 1 group I member 3 (Homo sapiens) (UniProt Q14994). Put plainly: qHTS assay to identify small molecule antagonists of the constitutive androstane receptor (CAR) signaling pathway (AID 1224838).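 Further: HepG2 cells stably expressing hCAR with CYP2B6 luciferase reporter stimulated by CITCO; nearly all actives have a fitted effect of over 40% in size.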 Further: potency means the concentration at half of the fitted maximal effect. In short, it runs like this: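 Antagonism measured as luciferase signal (ONE-Glo, 30 min, room temperature) in CAR-stimulated cells: HepG2-CYP2B6-hCAR double-stable line exposed 24 hr at 37 C to compound in a 15-point series plus 50 nM CITCO.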

The nature of assay [11]: qHTS assay to identify small molecule antagonists of the estrogen related receptor signaling pathway with the pleiotropic PPARgamma coactivator (PGC) from Tox21 10K library (AID 1224841; call rule not given here; further: series mostly up to about 92 µM; actives are mostly falling curves and most rising ones were filed inactive; nearly all actives have a fitted effect of over 50% in size). In short, it runs like this:
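Luminescence (One-Glo, 30 min at room temperature) after 18 h compound treatment at 37 C of PGC/ERR reporter cells plated at 2,000 cells/well and settled 6 h beforehand.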

A short description of assay [12]: qHTS assay to identify small molecule agonists of the estrogen related receptor signaling pathway with the pleiotropic PPARgamma coactivator (PGC) from Tox21 10K library (AID 1224842). Further: nearly all actives have a fitted effect of over 15% in size. Summed up:
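PGC/ERR reporter cells (NTP line) were seeded 2,000 per well, rested 6 h at 37 C/5% CO2, then pin-dosed with compounds in DMSO for 18 h at 37 C; luciferase read by One-Glo luminescence after 30 min at room temperature.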

The structures appear in SMILES notation. Inconclusive results are not listed. Unmarked numbers belong to inactive results. The source made the active and inactive calls. Unless noted, the call rests on the fitted dose curve; in most records, active means well fitted curve in the direction sought with a large enough effect in the repeat runs; inconclusive means weak or mixed curves; inactive means no such curve, though single readings can be large; an effect the other way counts as inactive or inconclusive.
On the % scale 0 is the no-effect control and ±100 the full control effect.

Sequence of Nuclear receptor subfamily 1 group I member 3 (Homo sapiens) (Q14994 whole entry, looked up): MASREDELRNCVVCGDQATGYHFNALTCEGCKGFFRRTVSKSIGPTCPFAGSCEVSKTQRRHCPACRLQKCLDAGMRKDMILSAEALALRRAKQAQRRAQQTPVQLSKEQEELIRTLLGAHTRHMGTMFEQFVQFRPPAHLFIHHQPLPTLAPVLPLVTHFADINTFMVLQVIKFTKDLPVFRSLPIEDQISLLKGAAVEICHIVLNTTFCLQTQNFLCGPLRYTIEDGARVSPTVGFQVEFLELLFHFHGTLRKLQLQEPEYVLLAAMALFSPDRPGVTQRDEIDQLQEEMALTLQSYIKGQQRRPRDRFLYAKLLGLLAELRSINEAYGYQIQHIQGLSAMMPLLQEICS
Sequence of Retinoic acid receptor RXR-alpha (Homo sapiens) (P19793 whole entry, looked up): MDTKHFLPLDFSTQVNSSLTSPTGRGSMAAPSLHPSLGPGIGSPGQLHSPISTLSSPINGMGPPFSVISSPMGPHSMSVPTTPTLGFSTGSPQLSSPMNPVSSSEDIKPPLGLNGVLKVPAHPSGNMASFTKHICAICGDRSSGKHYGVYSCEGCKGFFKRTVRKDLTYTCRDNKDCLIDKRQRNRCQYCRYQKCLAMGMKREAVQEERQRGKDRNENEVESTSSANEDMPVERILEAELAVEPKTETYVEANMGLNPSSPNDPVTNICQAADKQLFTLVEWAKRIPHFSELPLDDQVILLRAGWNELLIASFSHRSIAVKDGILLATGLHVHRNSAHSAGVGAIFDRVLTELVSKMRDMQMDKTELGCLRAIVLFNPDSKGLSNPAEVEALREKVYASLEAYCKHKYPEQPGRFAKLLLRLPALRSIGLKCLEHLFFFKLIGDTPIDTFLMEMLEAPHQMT
Sequence of Luciferin 4-monooxygenase (Photinus pyralis) (P08659 whole entry, looked up): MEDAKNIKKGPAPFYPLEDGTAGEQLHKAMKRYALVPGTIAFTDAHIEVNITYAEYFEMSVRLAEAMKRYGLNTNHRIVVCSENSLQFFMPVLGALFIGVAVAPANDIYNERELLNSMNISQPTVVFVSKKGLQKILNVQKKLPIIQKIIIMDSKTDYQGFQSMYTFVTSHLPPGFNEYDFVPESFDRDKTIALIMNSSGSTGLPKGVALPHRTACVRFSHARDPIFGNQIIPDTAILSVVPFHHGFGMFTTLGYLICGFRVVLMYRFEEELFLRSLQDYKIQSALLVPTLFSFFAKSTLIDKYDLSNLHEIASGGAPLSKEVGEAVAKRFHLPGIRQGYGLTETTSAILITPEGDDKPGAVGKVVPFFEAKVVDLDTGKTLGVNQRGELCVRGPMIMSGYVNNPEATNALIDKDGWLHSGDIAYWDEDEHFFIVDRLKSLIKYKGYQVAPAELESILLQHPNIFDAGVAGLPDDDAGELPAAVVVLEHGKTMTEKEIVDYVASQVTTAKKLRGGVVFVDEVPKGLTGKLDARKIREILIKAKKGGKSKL

As for `OC1OC[C@@H](O)[C@H](O)[C@H]1O` (some centres undefined), the Potency result in assay [1], in [2], in [4], in assay [5] and in [7] was “inactive” each time. The call in assay [3], in assay [6] and in assay [8] was inactive.
With `Nc1nc(F)nc2c1ncn2[C@@H]1O[C@H](CO)[C@@H](O)[C@@H]1O`, the Potency result in assay [1], in [2], in assay [4] and in assay [7] was “inactive” in each case. Also, the compound was called inactive in [3], in [6], in assay [9] and in assay [8].
With `CC(C)CCCC(C)CCCC(C)CCCCC(C)CCCC(C)CCCC(C)C` (centres undefined), the Potency entry in [1], in assay [2], in [4], in [5] and in [7] was “inactive” throughout. For the same compound, the outcome in [3], in [6] and in assay [8] was inactive.
In the case of `C=C(C)C(=O)OCCCCCCCCCCCCCCCCCC`, in [1], the activation is 6.68% [at 15.8 µM]. Also, the activity change, negative = cytotoxicity was 15.1% [at 15.8 µM] in assay [2], -0.339% [at 19 µM] in [3] and 4.26% [at 19 µM] in assay [9]. Further, the viability change, negative = cytotoxic is -0.607% [at 19 µM] in assay [4], 1.14% [at 19 µM] in assay [6] and 1.61% [at 19 µM] in assay [8].
For the compound `C=CCOc1nc(OCC=C)nc(OCC=C)n1`, the Potency entry in assay [1], in assay [2], in assay [4] and in assay [5] was “inactive” in each case. Also, the compound was called inactive in assay [3], in [6] and in assay [8].
With `CO[Si](CCCNCCC[Si](OC)(OC)OC)(OC)OC`, the Potency entry in assay [1], in assay [2], in assay [5], in assay [10] and in [7] was “inactive” throughout. Also, the result in [3], in assay [6], in assay [9] and in assay [8] was inactive.
For the compound `CC(C)[C@H](N)C(=O)OCCOCn1cnc2c(=O)[nH]c(N)nc21`, the Potency entry in assay [1], in [2], in assay [4] and in assay [5] was “inactive” throughout. For the same compound, the outcome in [3], in assay [6] and in assay [8] was inactive.
With `COC(C(=O)O)c1ccccc1` (centres undefined), the Potency result in assay [1], in assay [2], in [4], in [5], in assay [10] and in [7] was “inactive” each time. For the same compound, the result in [3], in assay [6] and in assay [8] was inactive.
As to `COC(=O)CCCCCCCCC(=O)OC`, the Potency entry in [1], in [2], in [4], in [11] and in assay [12] was “inactive” throughout. Further, the compound was called inactive in assay [3], in assay [6], in assay [9] and in assay [8].
As to `Cc1c(F)cc2c(=O)c(C(=O)O)cn3c2c1CCC3C` (centres undefined), the Potency result in assay [1], in assay [2], in assay [5], in assay [10], in [7] and in [12] was “inactive” throughout. Moreover, the compound was classed as inactive in [3], in assay [6], in assay [9] and in assay [8].
For the compound `O=C(O)c1ccccc1-c1ccc(C(F)(F)F)cc1`, the Potency entry in assay [1], in assay [2] and in assay [4] was “inactive” each time. Moreover, the outcome in assay [3], in assay [6] and in assay [8] was inactive.
For the compound `CCCCCCCCCCC1CO1` (centres undefined), the Potency result in [1], in assay [2], in [4] and in [7] was “inactive” in each case. Besides, the outcome in assay [3], in [6], in assay [9] and in [8] was inactive.
With `CCCC(=O)O[C@]1(C(=O)CCl)[C@@H](C)C[C@H]2[C@@H]3CCC4=CC(=O)C=C[C@]4(C)[C@@]3(F)C(=O)C[C@@]21C`, the Potency result in [1], in assay [2], in assay [4] and in assay [7] was “inactive” each time. In addition, the compound was classed as inactive in assay [3], in assay [6] and in assay [8].
As to `C=CCn1c(=O)n([C@@H]2O[C@H](CO)[C@@H](O)[C@H]2O)c2nc(N)[nH]c(=O)c21`, the Potency result in [1], in [2], in assay [4] and in assay [5] was “inactive” in each case. Besides, the outcome in assay [3], in assay [9] and in [8] was inactive.
In the case of `C=CC(=O)N1CCOCC1`, the Potency result in [1], in assay [2], in [5], in [11] and in assay [12] was “inactive” each time. Further, the outcome in assay [3], in assay [6], in assay [9] and in assay [8] was inactive.
As for `CCn1cc(C(=O)O)c(=O)c2cc(F)c(N3CCN(C)CC3)cc21`, the activation in [1] is 8.93% [at 15.8 µM]. The values for the activity change, negative = cytotoxicity in [2], in assay [3] and in assay [9] were 6.61% [at 15.8 µM], 1.65% [at 19 µM] and 2.92% [at 19 µM], respectively. Besides, the viability change, negative = cytotoxic in assay [4] was 3.25% [at 19 µM]; in assay [6], 2.39% [at 19 µM]; in assay [8], 8.09% [at 19 µM].
With `NS(=O)(=O)c1cc(C2(O)NC(=O)c3ccccc32)ccc1Cl` (centres undefined), the Potency result in assay [1], in assay [2] and in assay [5] was “inactive” each time. Besides, the compound was called inactive in assay [3], in [6] and in assay [8].
On to `CCCc1ccc(N)cc1`, for which the Potency result in assay [1], in assay [2], in assay [4], in assay [10] and in [7] was “inactive” each time. For the same compound, the result in assay [3], in [6], in assay [9] and in [8] was inactive.
For `CN(C)N=Nc1ccccc1`, the Potency entry in [1], in [2], in assay [4], in assay [11] and in [12] was “inactive” each time. Moreover, the call in assay [3], in assay [6], in [9] and in [8] was inactive.
For the compound `CC(C)(C)CC(C)(C)N`, the Potency in assay [1] was 2.12 µM (active). Further, the Potency result in assay [2] and in assay [4] was “inactive” each time. Further, the outcome in [3], in [6], in [9] and in assay [8] was inactive.
Consider `OCC(O)[C@@H](O)[C@H](O)[C@H](O)CO[C@H]1O[C@H](CO)[C@@H](O)[C@H](O)[C@H]1O` (some centres undefined), for which the Potency entry in [1], in [2], in [4] and in [5] was “inactive” each time. Besides, the compound was called inactive in assay [3], in [6] and in assay [8].
Consider `CCCCCCCCCCCCCCCCCC(=O)OCCCCCCCCCCCCCC(C)C`, for which the Potency entry in assay [1], in [2] and in [5] was “inactive” throughout. The call in assay [3], in assay [6] and in assay [8] was inactive.
As for `CC1CCN(CCCC(=O)c2ccc(F)cc2)CC1`, the Potency result in assay [1], in assay [2], in assay [4], in [10], in [7] and in assay [11] was “inactive” in each case. The Potency entry in assay [12] is “inactive”. Besides, the compound was called inactive in [3], in assay [6], in assay [9] and in assay [8].
For `O=Cc1ccccc1[N+](=O)[O-]`, the Potency result in assay [1], in assay [2], in [4], in assay [10], in assay [11] and in assay [12] was “inactive” each time. For the same compound, the call in assay [3], in [6], in [9] and in assay [8] was inactive.
Turning to `CC(CCO)CCCC(C)(C)O` (centres undefined), the Potency in assay [1] was 3.09 µM (active); in [10], 27.3 µM (active). Also, the Potency result in assay [2], in [5] and in [7] was “inactive” throughout. The compound was called inactive in [3], in assay [9] and in [8].

Source of the values: PubChem BioAssay (Tox21).
